Bioassay records (PubChem)
Hits are enriched below; roughly 8% of the tested compounds scored in any of these assays.
KB-3-1 cytotox: kills parental KB-3-1 adenocarcinoma cells | KB-3-1 viability, CellTiter-Glo ATP luminescence, 72 h | Potency, µM (titrated, usually from 46.1 µM), usual class: cytotoxic | 1.4% of 400,000 active | AID 1347075; also: % is scaled to controls: 0 for no effect and ±100 for the full control effect; nearly all actives have a fitted effect of over 60% in size
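KB-3-1 cells, DMEM (no phenol red) + 10% FBS; compound by pin transfer, 72 h, 37 °C. Readout: CellTiter-Glo luminescence after 10 min. Data normalized, curve-fitted.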
HT1080 IDH1KD tx: kills HT-1080 cells with IDH1 knockdown; HT-1080 IDH1 knockdown viability, ATP luminescence, 48 h; Potency, µM (top dose mostly 46.1 µM), for the others: at the top dose activity, negative = toxicity, most hits filed as cytotoxic; 2% of 360,000 active; AID 686971;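 also: 0% = DMSO wells and -100% = cell-free medium wells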
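Using the IDH1-knockdown HT-1080 line run in the same batch and compound series as the NT line, viability after 48 h at 37 °C was determined by CellTiter-Glo luminescence and expressed as % activity.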
MCF10A rerep: inducers of DNA re-replication in MCF 10A breast cells. MCF 10A DNA re-replication, Hoechst nuclear intensity, 48 h. Potency, µM (titrated, usually from 46.1 µM), for the others: top-dose activity, positive = re-replication, most hits filed as activators. 2.9% of 350,000 active. AID 624296; also: % of control where 0% means no effect; nearly all actives have a fitted effect of over 50% in size
KB-V1 cytotox: KB-V1 MDR subline cytotoxicity; 3.4% of 400,000 active; KB-V1 MDR cells viability, CellTiter-Glo, 72 h; Potency, µM (highest dose often 46.1 µM), hits mostly cytotoxic; also: % is scaled to controls: 0 for no effect and ±100 for the full control effect; nearly all actives have a fitted effect of over 60% in size
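qHTS viability screen in drug-selected KB-V1 MDR cells: 72 h compound treatment at 37 degrees C, ATP luminescence end point.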
HT1080NT lethal: kills 2HG-producing HT-1080-NT fibrosarcoma cells; HT-1080-NT fibrosarcoma viability, CellTiter-Glo ATP luminescence, 48 h; Potency, µM (titrated, usually from 46.1 µM), inactives show at the highest dose activity, negative = less viability, actives largely listed as cytotoxic; 1.6% of 360,000 active; AID 686970;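 also: NT is the 2HG producing partner of a matched IDH1 knockdown line; 0% = DMSO-treated cells and -100% = media-only wells without cells; nearly all actives have a fitted effect of over 55% in size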
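750 cells/well, RPMI + 5% FBS; 2 h settle, compound pin-transfer, 48 h at 37 degrees C. CellTiter-Glo 10 min RT, luminescence. Normalized to DMSO and media-only wells.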
SW480 rerep: inducers of DNA re-replication in SW480 colon cancer cells; SW480 DNA re-replication, Hoechst DNA content imaging, 48 h; Potency, µM (highest dose often 46.1 µM), without a hit: at the highest dose re-replication activation, most hits filed as activators; 1.8% of 340,000 active; also: % of control where 0% means no effect; nearly all actives have a fitted effect of over 55% in size
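DNA re-replication was detected as more nuclei of elevated Hoechst intensity after 48 hr exposure to compound (23 nL pinned per well of 250 cells).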
* hit, by the source's call; i = inactive; ? = inconclusive; / = not tested or not shown; ! = not confirmed by another sample; [ ] = remark or other dose. Calls follow the shape of the dose curve; as a rule, active = well fitted curve in the direction sought with a large enough effect; inconclusive = small, poorly fitted or top-dose-only effect, or another doubt; inactive = no such curve, though single readings can be large; an effect the other way counts as inactive or inconclusive. Potency is read from the fitted curve at half-maximal effect.

SMILES	KB-3-1 cytotox	HT1080 IDH1KD tx	MCF10A rerep	KB-V1 cytotox	HT1080NT lethal	SW480 rerep
O=C(Nc1ccc(Oc2cccnc2)cc1)C1CCN(Cc2cc(Cl)ccc2O)CC1	16.4µM*	?	?	?	?	-4.5%
O=C(NCC(c1cccs1)N1CCOCC1)c1ccc([N+](=O)[O-])cc1 (stereo not drawn)	i	5.8%	6.9%	i	11.0%	-3.3%
O=C(O)CN1C(=O)/C(=C\c2cc(Br)ccc2OCc2ccccc2F)SC1=S	i	8.2%	18.4µM*	i	10.6%	-22.3%
CC(Nc1ncnc2sccc12)c1ccccc1 (stereo not drawn)	?	-23.0%	7.4%	i	10.3µM*	-3.1%
O=C(c1ccc2nc(-c3ccco3)c(-c3ccco3)nc2c1)N1CCN(c2ccccc2)CC1	i	?	16.4µM*	23.1µM*	-9.6%	?
Nc1nccc(-c2ccc(-n3cccc3)cc2)n1	i	8.6%	0.3%	?	1.6%	-5.9%
O=C(CSc1ccc(-c2ccc(F)cc2)nn1)N1CCN(c2ccccc2)CC1	i	3.3%	-0.9%	i	2.2%	-4.1%
N#CC(C#N)=C1SC(=Nc2ccccc2)C(=Nc2ccccc2)N1c1ccccc1	20.6µM*	?	3.26µM*	?	?	?
Cc1cc2c(cc1C)-n1nnnc1C(N1CCN(c3ncccc3C#N)CC1)C(=O)N2 (stereo not drawn)	i	-4.5%	/	?	-0.2%	/
O=C(O)c1ccccc1/C=N/Nc1ccc(S(=O)(=O)N2CCCC2)cc1[N+](=O)[O-]	?	?	9.9%	?	13µM*	-7.6%
CCCCC(=O)NC(=S)Nc1ccccc1N1CCCCC1	i	8.6%	?	i	8.5%	?
O=C(/C=C/Nc1ccccc1O)c1ccco1	i	-4.5%	-7.7%	i	-8.4%	-2.6%
COc1ccc(CNC(=O)c2sc(=O)n(Cc3ccc(-c4ccccc4)cc3)c2C)cc1OC	?	?	/	9.2µM*	-11.5%	/
COC(=O)c1ccc(/C=C(\C#N)C(=O)NC(C)c2ccccc2)cc1 (stereo not drawn)	?	?	18.4µM*	i	?	?
O=C(Nc1ccc(Oc2ccccc2)cc1)Nc1nnc(-c2ccncc2)s1	?	/	/	i	/	/
Cc1c(C(=O)NCc2cccnc2)oc2ccccc12	i	-1.2%	3.3%	16.4µM*	8.4%	-10.6%
COc1ccc(Nc2nc(NCc3ccco3)nc(N)c2[N+](=O)[O-])cc1	i	7.1%	-22.2%	i	0.5%	-70.6%
CCOC(=O)Cc1nnc(NC(=O)CSc2nncn2C)s1	i	0.0%	6.51µM*	i	1.2%	?
c1ccc(-c2oc3ncnc(NCCCn4ccnc4)c3c2-c2ccccc2)cc1	i	?	?	i	?	11.6%
CC(C)n1c(=O)c2ccccc2n1Cc1cn(C2CCCC2)nn1	i	0.9%	/	i	?	/
O=C(C[n+]1ccccc1Cl)c1ccc(F)cc1	i	/	/	i	/	/
COc1cc(OC)cc(C(=O)Nc2ccc(C(=O)c3ccncc3)cc2)c1	i	-17.2%	?	i	1.2%	5.0%
CCOC(=O)C[C@H]1c2ccccc2S(=O)(=O)N1Cc1cccc(C(F)(F)F)c1	16.4µM*!	0.3%	?	10.3µM*!	0.0%	-9.0%
CCCCNC(=O)c1ccc(CS(=O)(=O)c2ccc(OC)cc2)o1	i	-9.0%	-6.1%	i	-6.7%	5.5%
C[C@H](NC(=O)c1[nH]cnc1C(=O)Nc1ccc(CNC(=O)OC(C)(C)C)cc1)C(=O)OCc1ccccc1	?	?	?	?	?	-3.5%
SMILES	KB-3-1 cytotox	HT1080 IDH1KD tx	MCF10A rerep	KB-V1 cytotox	HT1080NT lethal	SW480 rerep
CC(=O)Nc1cccc(-c2cnc(NC(C)=O)cn2)c1	18.4µM*	?	/	i	-10.2%	/
Cc1ccsc1CN1CCc2nc(Nc3ccccc3)ncc2C1	?	/	/	i	/	/
O=C1CCC[C@@H]2C[C@@]3(C[C@@H]4CCN1[C@H]24)Nc1cc(Cl)ccc1NC3=NC1CCCCC1	i	0.4%	8.1%	i	1.3%	?
O=C1c2oc3ccc(F)cc3c(=O)c2C(c2cccc([N+](=O)[O-])c2)N1CCCN1CCOCC1 (stereo not drawn)	i	/	/	i	/	/
COc1cccc(NC(=O)Nc2cccc(-c3cn4cccnc4n3)c2)c1	i	/	/	i	/	/
CCN(CC(=O)Nc1ccccc1OC)C(=O)c1ccc2[nH]c3c(c2c1)CC(C)CC3 (stereo not drawn)	?	?	18.4µM*	i	?	-8.9%
O=C(c1cc2c(s1)CCCCC2)N1CCN(c2ncccn2)CC1	i	-1.8%	0.2%	16.4µM*	6.5%	-1.0%
COc1cc(Cl)c(C)cc1NC(=O)c1sc2nc3n(c(=O)c2c1C)CCCCC3	i	/	/	i	/	/
Cc1cc(/C=C2\SC(=S)N(Cc3ccco3)C2=O)c(C)n1-c1cccnc1	i	-4.2%	26.9%	?	-0.7%	1.0%
O=C(CN1CCC(NC(=O)c2ccc(F)cc2)CC1)NCc1ccccc1F	i	9.6%	-1.0%	11.6µM*	2.6%	-1.5%
COc1ccc(-n2cc(-c3ccccc3)[n+]3c2CCCCC3)cc1	?	?	22.9%	i	?	?
CC(=NNc1ccc2ccccc2n1)c1ccccc1O	i	-0.2%	?	4.11µM*	2.8%	?
CC(C)n1c(C(=O)OCC(=O)NCc2ccc3c(c2)OCO3)cc2sccc21	i	-0.4%[9.24 µM]	14.6µM*	i	?	7.6%
COC(=O)CC1(c2ccc(OC)cc2)C(=O)c2ccccc2C1=O	i	?	86.4%	?	?	19.6%
Cc1ccc(C)c(N2CCN(C(=O)Cc3ccc(-n4c(=O)[nH]c5ccsc5c4=O)cc3)CC2)c1	i	-14.3%	?	i	-7.7%	-1.6%
CC1(C)Cc2c(c(N3CCCCC3)[nH]c(=S)c2C#N)CS1	i	13.9%	?	11.6µM*	5.1%	-4.8%
Cc1ccc(CCNC(=O)c2oc(=O)c3ccccc3c2-c2ccc(C)cc2)cc1	i	/	/	i	/	/
